± gives the standard deviation of the averaged measurements.
Key:
Experiment in all cases: cell viability (% of vehicle); higher = less cytotoxic
Conditions in all cases: 10 µM; 72 h
HCI01 = test system: HCI01 (cells of a triple-negative basal-like breast cancer xenograft)
HCI03 = test system: HCI03 (cells of an ER-positive luminal breast cancer xenograft)
HCI09 = test system: HCI09 (cells of a triple-negative luminal androgen receptor type breast cancer xenograft)
HCI11 = test system: HCI11 (cells of an ER-positive luminal breast cancer xenograft)
HCI13 = test system: HCI13 (cells of an ER-positive luminal breast cancer xenograft)
HCI16 = test system: HCI16 (cells of a triple-negative basal-like breast cancer xenograft)
UCD52 = test system: UCD52 (cells of a triple-negative basal-like breast cancer xenograft)
WHIM2 = test system: WHIM2 (cells of a triple-negative basal-like breast cancer xenograft)
WHIM30 = test system: WHIM30 (cells of a triple-negative basal-like breast cancer xenograft)
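Also: PDX cells carrying CMV promoter-driven luciferase, viability read as total photon flux per second by IVIS imaging following D-luciferin, vehicle control 0.1% DMSO.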

Structure (SMILES)	cell viability (HCI01)	cell viability (HCI03)	cell viability (HCI09)	cell viability (HCI11)	cell viability (HCI13)	cell viability (HCI16)	cell viability (UCD52)	cell viability (WHIM2)	cell viability (WHIM30)
CCCOc1ccc(C(=O)OCCN(CC)CC)cc1N.Cl [Proparacaine HCl]	99.6 ± 12	165	91 ± 17	91.9	111 ± 5.8	109	102 ± 11	97.1 ± 7.6	114 ± 13
Cc1cn(-c2cc(/N=C(\O)c3ccc(C)c(Nc4nccc(-c5cnccn5)n4)c3)cc(C(F)(F)F)c2)cn1 [Radotinib(IY-5511)]	89.5 ± 3.2	142	92.6 ± 13	92.9	80.9 ± 9.7	107	102 ± 10	100 ± 12	104 ± 27
CN1C[C@@H]2c3ccccc3Oc3ccc(Cl)cc3[C@H]2C1.O=C(O)/C=C/C(=O)O [Asenapine]	91.9 ± 7	93	68.9 ± 5.4	93.7	72.7 ± 4.8	121	71 ± 5.6	79.5 ± 14	114 ± 25
CC1CCc2cc(F)cc3c(=O)c(C(=O)O)cn1c23 (stereo not drawn) [Flumequine]	92.8 ± 10	156	93.1 ± 7.6	118	117 ± 6.8	138	107 ± 5.8	98.4 ± 4.2	135 ± 15
Cl.NC(N)=NC(=O)c1nc(Cl)c(N)nc1N.O.O [Amiloride HCl dihydrate]	99.2 ± 7.3	102	121 ± 1.5	89.4	102 ± 8.4	115	96.35 ± 0.8	86 ± 16	114 ± 8.2
N=C(NCCCCCCNC(=N)NC(=N)Nc1ccc(Cl)cc1)NC(=N)Nc1ccc(Cl)cc1 [Chlorhexidine digluconate]	77.9 ± 12	118	60.1 ± 19	76	68.6 ± 2	112	98.5 ± 24	48.8 ± 1.5	103 ± 6
CC[C@H](C)[C@@H]1NC(=O)[C@H](Cc2ccc(O)cc2)NC(=O)[C@@H](N)CSSC[C@@H](C(=O)N2CCC[C@H]2C(=O)N[C@@H](CC(C)C)C(=O)NCC(N)=O)NC(=O)[C@H](CC(N)=O)NC(=O)[C@H](CCC(N)=O)NC1=O [Oxytocin]	116 ± 13	110	99.7 ± 2.2	69.2	134 ± 41	128	115 ± 1.7	126 ± 1.9	134 ± 8.1
CCCCc1nc(Cl)c(CO)n1Cc1ccc(-c2ccccc2-c2nnn[n-]2)cc1.[K+] [Losartan Potassium (DuP 753)]	126 ± 8.5	124	106 ± 8.5	79	82.7 ± 0.98	82.3	97.9 ± 7.8	87 ± 17	118 ± 2.1
Nc1nc(=O)c2ncn(CCC(CO)CO)c2[nH]1 [Penciclovir]	115 ± 28	140	92.4 ± 6.6	95.3	84.4 ± 9.1	130	110 ± 5.5	123 ± 34	99.7 ± 8.5
COc1ccc(CC2c3cc(OC)c(OC)cc3CC[N+]2(C)CCC(=O)OCCCCCOC(=O)CC[N+]2(C)CCc3cc(OC)c(OC)cc3C2Cc2ccc(OC)c(OC)c2)cc1OC.O=S(=O)([O-])c1ccccc1.O=S(=O)([O-])c1ccccc1 (stereo not drawn) [Atracurium Besylate]	187 ± 100	110	87.1 ± 58	81	80.1 ± 19	145	126 ± 2.7	71.5 ± 12	97.1 ± 7
Nc1nc(=O)c2c([nH]1)NCC(CNc1ccc(C(=O)NC(CCC(=O)[O-])C(=O)[O-])cc1)N2C=O.O.O.O.O.O.[Ca+2] (stereo not drawn) [Leucovorin Calcium]	104 ± 22	102	131 ± 55	83.9	108 ± 13	127	122 ± 2.5	67.9 ± 22	156 ± 29
Cl.O=C(c1ccc(OCCN2CCCCC2)cc1)c1c(-c2ccc(O)cc2)sc2cc(O)ccc12 [Raloxifene HCl]	163 ± 35	71.2	33.7 ± 1.3	116	50.8 ± 3	182	80.5 ± 3.9	44 ± 7.1	156.6 ± 1.1
CCOC(=O)C(CCc1ccccc1)NC(C)C(=O)N1Cc2ccccc2CC1C(=O)O.Cl (stereo not drawn) [Quinapril HCl]	61.5 ± 37	111	72.7 ± 10	94.8	104 ± 5.7	96.9	83.7 ± 5.6	95.1 ± 3.9	105 ± 14
CCCC1CC(C(=O)NC(C(C)Cl)C2OC(SC)C(O)C(O)C2O)N(C)C1.Cl (stereo not drawn) [Clindamycin HCl]	101 ± 7.5	122	99.45 ± 0.17	104	88.2 ± 19	142	117 ± 2.3	106 ± 33	122 ± 2.6
CO/N=C(\C(=O)N[C@@H]1C(=O)N2C(C(=O)[O-])=C(COC(C)=O)CS[C@H]12)c1csc(N)n1.[Na+] [Cefotaxime (sodium salt)]	94.8 ± 14	121	105 ± 3.7	74.9	155 ± 13	107	116.5 ± 0.35	99.12 ± 0.99	136.3 ± 0.17
Cc1ccc(C(=O)c2cc(O)c(O)c([N+](=O)[O-])c2)cc1 [Tolcapone]	70.6 ± 40	52.5	14.6 ± 1.4	57.5	64.16 ± 0.48	84.2	71.6 ± 18	117 ± 26	120 ± 7.5
O=C(O)CCNC(=O)c1ccc(/N=N/c2ccc(O)c(C(=O)O)c2)cc1 [Balsalazide]	96.3 ± 18	120	87.6 ± 1.2	91.1	120 ± 6.3	114	93.5 ± 10	98.8 ± 15	110 ± 6.1
CC(C)(Sc1cc(C(C)(C)C)c(O)c(C(C)(C)C)c1)Sc1cc(C(C)(C)C)c(O)c(C(C)(C)C)c1 [Probucol]	83.1 ± 22	129	116 ± 8.1	89.7	94.85 ± 0.74	103	93.68 ± 0.28	90.5 ± 23	113 ± 1.5
Nc1ccn(CC(CO)OCP(=O)(O)O)c(=O)n1.O.O (stereo not drawn) [Cidofovir dihydrate]	120 ± 9.9	136	109 ± 42	94.7	152 ± 12	96.8	88 ± 0.94	97 ± 24	81 ± 1.9

Structure (SMILES)	cell viability (HCI01)	cell viability (HCI03)	cell viability (HCI09)	cell viability (HCI11)	cell viability (HCI13)	cell viability (HCI16)	cell viability (UCD52)	cell viability (WHIM2)	cell viability (WHIM30)
C/C=C/C1=C(C(=O)O)N2C(=O)[C@@H](NC(=O)[C@H](N)c3ccc(O)cc3)[C@@H]2SC1 [Cefprozil]	97.6 ± 3.2	174	103 ± 22	97	85.4 ± 1.5	115	107 ± 8.6	93.4 ± 26	115 ± 7.5
O=C(CCc1ccc(O)cc1)c1c(O)cc(O)cc1OC1OC(CO)C(O)C(O)C1O (stereo not drawn) [Phloridzin]	104 ± 31	123	98.1 ± 10	97.7	106 ± 6.1	115	105 ± 4.7	96.2 ± 9.1	97.2 ± 7.4
CCc1cc(C(C)=NOCc2ccc(C3CCCCC3)c(C(F)(F)F)c2)ccc1CN1CC(C(=O)O)C1 [BAF312 (Siponimod)]	97.4 ± 10	124	44.2 ± 29	72.2	75.64 ± 0.57	115	93.7 ± 1.5	93.7 ± 17	111 ± 9.5
CCN(CC)CCNC(=O)c1cc(Cl)c(N)cc1OC [Metoclopramide]	112 ± 6.5	107	90.8 ± 17	94.6	121 ± 10	72.6	98.01 ± 0.093	88.4 ± 2.2	113 ± 27
CS(=O)(=O)c1ccc(C(O)C(CO)NC(=O)C(Cl)Cl)cc1 (stereo not drawn) [Thiamphenicol]	109 ± 26	104	85.8 ± 3.5	82.9	64.4 ± 4.1	103	84.7 ± 13	107 ± 29	122 ± 6.1
Cc1ccccc1C(OCCN(C)C)c1ccccc1.O=C(O)CC(O)(CC(=O)O)C(=O)O (stereo not drawn) [Orphenadrine Citrate]	145 ± 33	130	104 ± 1.3	90.9	108 ± 15	138	68.3 ± 6.3	83.3 ± 17	100 ± 7.5
Nc1nc(CC(=O)Nc2ccc(CCNCC(O)c3ccccc3)cc2)cs1 (stereo not drawn) [Mirabegron (YM178)]	127 ± 6.3	109	136 ± 51	107	140 ± 13	137	82.2 ± 9.6	97 ± 19	132 ± 4.2
COc1ccccc1N1CCN(CC(O)COc2cccc3ccccc23)CC1 (stereo not drawn) [Naftopidil]	116 ± 8.4	84.3	87.2 ± 14	107	103 ± 19	108	67.4 ± 2.8	89.8 ± 24	104 ± 12
COc1ccc(C(=O)c2ccccc2)c(O)c1 [Oxybenzone]	120 ± 26	141	111 ± 15	109	103 ± 8.8	128	117 ± 11	125 ± 6.8	137 ± 22
Clc1ccc2nsnc2c1NC1=NCCN1 [Tizanidine]	97.7 ± 3.7	94.6	149 ± 74	110	109 ± 26	110	101 ± 7.1	82.1 ± 22	91.9 ± 20
CCCC(CCC)C(=O)[O-].[Na+] [Valproic acid sodium salt (Sodium valproate)]	190 ± 54	154	92 ± 18	140	111 ± 14	159	158 ± 42	105 ± 18	192 ± 10
Br.CN(C)CCC[C@]1(c2ccc(F)cc2)OCc2cc(C#N)ccc21 [Citalopram hydrobromide]	103 ± 25	138	93.7 ± 14	108	103 ± 6.7	129	106 ± 9	94.2 ± 24	87.9 ± 8.7
Cl.NNc1nncc2ccccc12 [Hydralazine HCl]	142 ± 22	131	113 ± 9.5	79.8	121 ± 7.1	180	162 ± 3.2	148 ± 5.5	151 ± 11
C[N+](C)(C)CCOC(N)=O.[Cl-] [Carbamoylcholine chloride]	108 ± 11	120	89.4 ± 1.1	71.4	112 ± 4.6	124	95.6 ± 2.4	127 ± 7	98.9 ± 1.4
C=C[C@@H]1C[N@@]2CC[C@H]1C[C@@H]2[C@H](O)c1ccnc2ccc(OC)cc12 [Quinidine]	89 ± 10	135	102 ± 20	102	122 ± 8.8	123	97.9 ± 2.7	101 ± 11	101 ± 6.2
CCCCCCCCCCCCCCCC(=O)OCC=C(C)C=CC=C(C)C=CC1=C(C)CCCC1(C)C [Retinyl (Vitamin A) Palmitate]	102 ± 22	100	88.4 ± 3.2	88.1	79 ± 17	104	94.3 ± 4.9	112 ± 27	125 ± 13
NNC(=O)c1ccncc1 [Isoniazid]	97.4 ± 7.2	109	92.6 ± 10	87.2	119 ± 13	127	72.6 ± 13	95.6 ± 4	114 ± 3.3
CCOC(=O)C(CCc1ccccc1)NC(C)C(=O)N1CCCC1C(=O)O.O=C(O)C=CC(=O)O (stereo not drawn) [Enalapril Maleate]	128 ± 31	126	101 ± 2.9	72.3	102 ± 8.6	120	120 ± 4.4	116 ± 15	104 ± 3

From the supplement of paper PMC6992640
